Data as given in PubChem BioAssay.
The source made the active and inactive calls.

What was measured:
[1] = target: Albumin (Bos taurus) (UniProt P02769); experiment: compounds binding labelled BSA control protein – biochemical, small-molecule microarray, Alexa647 label, 635/667 nm fluorescence, artefact control for SMM control protein annotation, profiling panel (AID 1118); conditions: BSA-A647 binding, fluorescence 635 nm, higher = more signal;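 note: score merges 667 nm emission intensity and signal-to-noise per printed compound spot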
[2] = probe aXIP binding to arrayed compounds – biochemical, NeuroSMM set, 635/667 nm fluorescence, primary screen (AID 1119); conditions: small-molecule microarray, higher = more signal, called active from +8 up or from −8 down;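 note: probe is the protein aXip251-270 applied at 1 µg/mL to compound-printed slides; binding of probe to printed compounds measured as 667 nm fluorescence plus signal to noise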
[3] = probe aNOTCH3 binding on compound microarray – biochemical, small-molecule microarray, 635/667 nm fluorescence, primary screen (AID 1120); conditions: higher = more signal;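 note: probe is a biotin-tagged antibody raised against NOTCH3 rather than NOTCH3 protein; score merges spot fluorescence near 667 nm with spot signal to noise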
[4] = probe aNOTCH2 binding on compound microarray – biochemical, small-molecule microarray, 635/667 nm fluorescence, primary screen (AID 1121); conditions: higher = more signal;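 note: score merges feature fluorescence read at 667 nm with its signal to noise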
[5] = target: Carbonic anhydrase 2 (Homo sapiens) (UniProt P00918); experiment: compounds binding carbonic anhydrase 2 – biochemical, small-molecule microarray, Alexa647-labelled CAII, profiling panel (AID 1122); conditions: CAII-A647 binding fluorescence, higher = more signal
[6] = COS7 lysate on small-molecule microarray, probe aHis, 635 nm (AID 1123); conditions: COS7 cell lysate, fluorescence, higher = more signal;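 note: z-score combines 667nm fluorescence intensity with signal-to-noise per printed compound spot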
[7] = probe aLAP1 signal on lysate-treated microarray – cell lysate, small-molecule microarray, COS7 lysate, primary screen (AID 1124); conditions: probe aLAP1, fluorescence, higher = more signal;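 note: lysate comes from COS7 cells expressing LAP1 and is applied at 0.3 µg/mL; score merges spot fluorescence near 667 nm with signal-to-noise over triplicate slides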
[8] = system: Sam68 (KHDRBS1); experiment: compounds binding KHDRBS1 protein – biochemical, small-molecule microarray, 635 nm fluorescence, primary screen (AID 1125); conditions: higher = more signal;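 note: score merges 667 nm channel intensity with signal to noise over triplicate slides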
[9] = system: Chordin-like protein 2 (CHRDL2); experiment: compounds binding chordin-like 2 – biochemical, small-molecule microarray, 635 nm fluorescence, primary screen (AID 1126); conditions: fluorescence 635 nm, higher = more signal;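 note: printed compound slides probed with Chrdl2 protein at 4 µg/mL for 1 h at 4 C; score merges 667 nm emission intensity with signal to noise over three replicate slides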
[10] = target: Concanavalin-A (Canavalia ensiformis) (UniProt P02866); experiment: compounds binding concanavalin A lectin – biochemical, small-molecule microarray, Alexa647 label, 635 nm, artefact control for SMM control protein annotation, primary screen (AID 1127); conditions: ConA-A647 binding fluorescence, higher = more signal;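 note: z combines 667 nm emission intensity with signal-to-noise across three replicate slides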
[11] = compounds binding Alexa647 anti-His antibody – biochemical, small-molecule microarray, 635 nm fluorescence, artefact control for SMM control protein annotation, primary screen (AID 1128); conditions: higher = more signal;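 note: score merges feature fluorescence with signal-to-noise for each printed compound spot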
[12] = system: Human papillomavirus type 1a E7 protein (residues 1-88); experiment: HPV1a E7 small-molecule binders, primary screen, biochemical, small-molecule microarray, residues 1-88, 635 nm (AID 1129); conditions: small-molecule microarray binding, fluorescence 635 nm; higher = more signal
[13] = target: Focal adhesion kinase 1 (Homo sapiens) (UniProt Q05397); experiment: PTK2 protein binding on printed compound slides – biochemical, small-molecule microarray, 635/667 nm fluorescence, BSA, DTT, primary screen (AID 1130); conditions: 635 nm fluorescence, higher = more signal;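 note: composite of spot emission at 667 nm and signal to noise over triplicate slides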
[14] = system: Fibrinogen (Alexa647-labelled); experiment: Alexa647-fibrinogen binding to printed small molecules – biochemical, small-molecule microarray, 635/667 nm fluorescence, artefact control for SMM control-protein annotation, profiling panel (AID 1131); conditions: fibrinogen-A647 binding fluorescence, higher = more signal;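 note: z-score merges 667 nm fluorescence with per-spot signal-to-noise over triplicate slides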
[15] = target: Follistatin (Homo sapiens) (UniProt P19883); experiment: FST protein binding to printed compounds – biochemical, small-molecule microarray, 635/667 nm fluorescence, primary screen (AID 1132); conditions: 635 nm fluorescence, higher = more signal
[16] = target: Fibroblast growth factor 2 (Homo sapiens) (UniProt P09038); experiment: basic fibroblast growth factor binding to printed compounds – biochemical, small-molecule microarray, 635/667 nm fluorescence, primary screen (AID 1133); conditions: FGF2, fluorescence 635/667, higher = more signal
[17] = JC-1 mitochondrial potential readout, lung cancer cells – cell-based, A549, JC-1 fluorescence, basal, 24 h, 100 nL, profiling panel (AID 1138); conditions: higher = more signal;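 note: A549 lung adenocarcinoma cells under basal conditions with no added stimulus; test concentration not given here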
[18] = system: Lefty1; experiment: Lefty1 protein binding to printed compounds – biochemical, small-molecule microarray, 635/667 nm fluorescence, primary screen (AID 1139); conditions: fluorescence 635/667, higher = more signal
[19] = system: wheat germ agglutinin (Triticum aestivum), Alexa647-labelled; experiment: Alexa647-WGA lectin binding to printed small molecules – biochemical, small-molecule microarray, 635/667 nm fluorescence, artefact control for SMM control-protein annotation, profiling panel (AID 1140); conditions: WGA-A647 binding, 635 nm fluorescence, higher = more signal;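 note: score merges 667 nm feature emission with signal to noise over triplicate slides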
[20] = target: Luciferin 4-monooxygenase (Photinus pyralis) (UniProt P08659); experiment: inhibition of purified Photinus pyralis luciferase – biochemical, luminescence, purified enzyme, 2006 set, primary screen (AID 1141); conditions: purified firefly luciferase, SteadyGlo luminescence, 30 min; higher = more signal, called active from +8 up or from −8 down;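 note: cell-free assay with purified firefly luciferase at 100 ng per well in PBS; test concentration not given here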
Luciferin 4-monooxygenase (Photinus pyralis), sequence (P08659 whole entry, looked up): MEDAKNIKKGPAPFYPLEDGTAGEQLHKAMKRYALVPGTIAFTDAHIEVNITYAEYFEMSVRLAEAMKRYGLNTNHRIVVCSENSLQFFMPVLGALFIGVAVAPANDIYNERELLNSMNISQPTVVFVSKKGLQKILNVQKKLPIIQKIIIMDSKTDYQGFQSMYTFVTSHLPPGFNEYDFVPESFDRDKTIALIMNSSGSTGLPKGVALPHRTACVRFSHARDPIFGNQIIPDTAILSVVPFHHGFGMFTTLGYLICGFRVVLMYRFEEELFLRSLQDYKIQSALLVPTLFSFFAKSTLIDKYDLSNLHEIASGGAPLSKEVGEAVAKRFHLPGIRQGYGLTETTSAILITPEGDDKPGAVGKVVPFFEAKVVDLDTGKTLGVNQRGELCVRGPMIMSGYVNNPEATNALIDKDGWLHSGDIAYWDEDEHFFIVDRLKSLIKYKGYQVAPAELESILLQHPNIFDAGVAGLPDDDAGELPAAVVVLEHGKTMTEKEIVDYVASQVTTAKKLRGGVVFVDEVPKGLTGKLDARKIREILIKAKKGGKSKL

Focal adhesion kinase 1 (Homo sapiens), sequence (Q05397 whole entry, looked up): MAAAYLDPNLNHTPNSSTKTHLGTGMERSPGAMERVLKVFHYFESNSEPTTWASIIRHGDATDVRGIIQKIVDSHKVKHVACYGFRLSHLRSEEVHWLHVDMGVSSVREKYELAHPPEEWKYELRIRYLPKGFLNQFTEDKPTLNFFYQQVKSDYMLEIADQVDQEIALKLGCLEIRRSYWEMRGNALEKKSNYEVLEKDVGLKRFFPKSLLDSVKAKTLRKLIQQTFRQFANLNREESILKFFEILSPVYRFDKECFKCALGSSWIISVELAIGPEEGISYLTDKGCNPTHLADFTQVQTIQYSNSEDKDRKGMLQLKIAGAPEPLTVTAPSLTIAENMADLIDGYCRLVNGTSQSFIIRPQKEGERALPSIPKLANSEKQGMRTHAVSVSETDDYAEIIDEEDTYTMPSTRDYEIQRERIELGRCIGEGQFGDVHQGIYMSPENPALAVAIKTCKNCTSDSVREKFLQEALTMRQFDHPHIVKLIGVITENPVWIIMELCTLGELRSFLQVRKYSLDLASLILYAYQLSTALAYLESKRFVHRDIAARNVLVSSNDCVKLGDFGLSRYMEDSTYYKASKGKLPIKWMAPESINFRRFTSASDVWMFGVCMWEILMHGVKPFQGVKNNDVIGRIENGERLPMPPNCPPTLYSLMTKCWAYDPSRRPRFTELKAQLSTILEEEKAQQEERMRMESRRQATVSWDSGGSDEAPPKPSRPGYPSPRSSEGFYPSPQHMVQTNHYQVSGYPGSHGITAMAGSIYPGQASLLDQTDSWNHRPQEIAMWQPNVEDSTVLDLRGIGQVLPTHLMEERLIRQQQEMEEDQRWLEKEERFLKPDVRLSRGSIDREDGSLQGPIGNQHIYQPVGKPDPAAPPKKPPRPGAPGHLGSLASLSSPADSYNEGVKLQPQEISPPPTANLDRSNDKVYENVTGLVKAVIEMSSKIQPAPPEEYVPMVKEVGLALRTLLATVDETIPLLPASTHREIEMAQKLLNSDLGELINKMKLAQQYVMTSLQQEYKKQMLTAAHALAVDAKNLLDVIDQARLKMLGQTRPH
Albumin (Bos taurus), sequence (P02769 whole entry, looked up): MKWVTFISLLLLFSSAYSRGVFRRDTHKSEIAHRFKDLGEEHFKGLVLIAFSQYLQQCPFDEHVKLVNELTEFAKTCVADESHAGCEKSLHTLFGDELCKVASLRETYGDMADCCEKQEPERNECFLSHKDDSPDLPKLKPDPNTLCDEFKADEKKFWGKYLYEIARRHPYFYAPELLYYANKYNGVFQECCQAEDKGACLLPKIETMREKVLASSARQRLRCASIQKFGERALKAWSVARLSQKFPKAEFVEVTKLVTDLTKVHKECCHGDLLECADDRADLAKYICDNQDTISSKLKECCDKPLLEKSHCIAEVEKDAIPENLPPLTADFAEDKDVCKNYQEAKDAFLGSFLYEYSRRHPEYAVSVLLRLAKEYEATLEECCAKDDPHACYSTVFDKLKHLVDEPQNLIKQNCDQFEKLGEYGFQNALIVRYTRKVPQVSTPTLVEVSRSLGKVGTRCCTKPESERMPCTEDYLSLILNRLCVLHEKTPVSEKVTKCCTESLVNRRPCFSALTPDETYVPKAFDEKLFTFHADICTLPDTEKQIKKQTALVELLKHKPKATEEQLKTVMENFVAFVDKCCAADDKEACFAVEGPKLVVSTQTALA
Follistatin (Homo sapiens), sequence (P19883 whole entry, looked up): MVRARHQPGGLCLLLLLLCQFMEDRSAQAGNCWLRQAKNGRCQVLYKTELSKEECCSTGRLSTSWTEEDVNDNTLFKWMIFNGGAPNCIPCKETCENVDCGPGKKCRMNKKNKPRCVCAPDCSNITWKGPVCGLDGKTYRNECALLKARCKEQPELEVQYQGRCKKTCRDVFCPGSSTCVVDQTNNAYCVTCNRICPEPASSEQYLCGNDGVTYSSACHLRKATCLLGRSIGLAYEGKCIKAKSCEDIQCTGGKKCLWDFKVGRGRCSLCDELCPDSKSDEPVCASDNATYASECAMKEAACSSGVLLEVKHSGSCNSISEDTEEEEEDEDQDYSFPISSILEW
Fibroblast growth factor 2 (Homo sapiens), sequence (P09038 whole entry, looked up): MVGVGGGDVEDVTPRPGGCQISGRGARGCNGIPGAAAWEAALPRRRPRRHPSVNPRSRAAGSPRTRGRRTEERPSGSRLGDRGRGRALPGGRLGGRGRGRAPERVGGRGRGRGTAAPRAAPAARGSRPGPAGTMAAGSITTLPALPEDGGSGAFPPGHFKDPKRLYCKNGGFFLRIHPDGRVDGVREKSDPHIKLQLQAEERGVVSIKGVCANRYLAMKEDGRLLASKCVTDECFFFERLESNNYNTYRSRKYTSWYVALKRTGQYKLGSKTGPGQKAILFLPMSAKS
Concanavalin-A (Canavalia ensiformis), sequence (P02866 whole entry, looked up): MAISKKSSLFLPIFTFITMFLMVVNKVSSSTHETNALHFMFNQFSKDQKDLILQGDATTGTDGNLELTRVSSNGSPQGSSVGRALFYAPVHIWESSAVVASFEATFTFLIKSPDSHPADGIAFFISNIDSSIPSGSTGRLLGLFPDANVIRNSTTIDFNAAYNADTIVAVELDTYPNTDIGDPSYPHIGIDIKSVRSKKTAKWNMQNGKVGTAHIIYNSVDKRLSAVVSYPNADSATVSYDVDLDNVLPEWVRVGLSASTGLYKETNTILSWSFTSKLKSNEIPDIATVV

Row | SMILES | composite z-score [1] | composite Z-score [2] | composite z-score [3] | composite z-score [4] | composite z-score [5] | composite z-score [6] | composite z-score [7] | composite z-score [8] | composite z-score [9] | composite z-score [10] | composite z-score [11] | composite z-score [12] | composite z-score [13] | composite z-score [14] | composite z-score [15] | composite z-score [16] | z-score [17] | composite z-score [18] | composite z-score [19] | z-score [20]
1 | CC(C)(C)N1C(=O)[C@H]2[C@H]3[C@H](O)[C@H](O)CC(=NNC(=O)OCc4ccccc4)[C@@H]3CC[C@H]2C1=O | 0.303 | -0.151 (inactive) | 0.073 | -0.0515 | 0.0243 | 0.728 | 0.3 | 0.692 | 0.397 | 0.87 | 0.0938 | 0.486 | 0.32 | 0.459 | 0.258 | 0.704 | -0.202 | 0.34 | 0.433 | -0.728 (inactive)
2 | C[C@@H]1CC[C@H]2C(=O)N3[C@@H](CC[C@@H](C)[C@@H]3c3ccc(Br)cc3)C(=O)N2[C@H]1c1ccc(Br)cc1 | 0.213 | -0.119 (inactive) | 0.0462 | 0.224 | -0.161 | 0.246 | -0.0873 | 0.31 | 0.391 | 0.344 | 0.0399 | -0.0695 | -0.104 | 0.122 | 0.301 | 0.13 | 1.48 | 0.52 | -0.0219 | -0.199 (inactive)
3 | COC(=O)[C@@H]1CC[C@H](C)[C@@H](c2ccc(Br)cc2)N1 | -0.109 | 1.22 (inactive) | 0.086 | 0.0037 | 0.665 | 0.878 | -0.243 | -1.39 | 0.322 | -0.197 | 0.426 | -1.3 | 1.38 | 0.102 | -0.291 | -0.21 | 0.0492 | -0.04 | -0.197 | -0.464 (inactive)
4 | CC(C)CON=C1C[C@@H](O)[C@@H](O)[C@@H]2[C@@H]3C(=O)N(Cc4ccccc4)C(=O)[C@@H]3CC[C@H]12 | 0.428 | -0.288 (inactive) | -0.0679 | -0.122 | 0.0889 | 0.211 | -0.366 | 0.51 | 0.447 | 0.321 | 0.247 | 0.502 | 0.052 | 0.666 | 0.363 | 0.474 | -1.03 | 0.669 | 0.134 | 1.14 (inactive)
5 | CCN1C(=O)[C@H]2[C@H]3[C@H](O)[C@H](O)CC(=NOCC=C(C)CCC=C(C)C)[C@@H]3CC[C@H]2C1=O | 0.44 | -0.496 (inactive) | 0.144 | -0.118 | 0.0577 | 0.162 | 0.39 | 1.25 | 1.39 | 0.13 | 0.521 | 0.344 | -0.0746 | 0.493 | 1.31 | 1.01 | -0.717 | 1.23 | -0.207 | 0.146 (inactive)
